Experimental data reported in ChEMBL document CHEMBL4513146, “CO-ADD screening of Karazin Kharkiv National University (Ukraine) compounds”.
Results with a measured potency or affinity are listed apart.

System: Escherichia coli
Conditions: Concentration 32 ug.mL-1;; ASSAY_TEST Inhibition of Bacterial Growth; detection method Absorption (OD600); MEDIA CAMHB; plate type 384well; NBS; CORNING #3640; time 18 hr

Row | Structure (SMILES) | Inhibition [%]
1 | O=C(Cn1nc2c(N3CCOCC3)nccn2c1=O)Nc1cc(C(F)(F)F)ccc1Cl | 4.52
2 | O=C(Cn1nc2c(Sc3cccc(F)c3)nccn2c1=O)Nc1ccc(Br)cc1 | -5.66
3 | Cc1cc(C)cc(NC(=O)Cn2nc3c4cc(-c5ccc(Cl)cc5)nn4ccn3c2=O)c1 | 6.23
4 | Cc1ccc(C)c(Cn2nc3n(CCC(C)C)c(=O)c4sccc4n3c2=O)c1 | 1.02
5 | CCc1cccc(C)c1NC(=O)CSc1nnc2ccc(C(=O)Nc3cccc(F)c3)cn12 | 2
6 | CCOc1ccc(NC(=O)Cn2nc3c(Oc4ccc(C)cc4)nccn3c2=O)cc1 | -4.41
7 | CC(C)Cn1c(=O)c2sccc2n2c(=O)n(CC(=O)N3CCC(Cc4ccccc4)CC3)nc12 | -14.95
8 | COc1ccc(-c2cc3c4nn(CC(=O)NCc5ccc(Cl)cc5)c(=O)n4ccn3n2)cc1 | 5.93
9 | COc1ccccc1-n1ccn2c(SCC(=O)Nc3ccc4c(c3)OCO4)nnc2c1=O | -8.08
10 | O=c1n(Cc2cccc(C(F)(F)F)c2)nc2c(S(=O)(=O)N3CCCC3)cccn12 | -1.06
11 | O=C(Cn1nc2ccc(Sc3ccccc3)nn2c1=O)Nc1ccc(F)c(Cl)c1 | -2.75
12 | O=C(Cn1nc2c(SC3CCCCC3)nccn2c1=O)NCc1ccc(F)cc1 | -3.55
13 | COc1ccc(Cl)cc1NC(=O)Cn1nc2c3cc(-c4ccc(C)cc4)nn3ccn2c1=O | 3.02
14 | COc1cccc(N(Cc2ccc(F)cc2)S(=O)(=O)c2ccc3nncn3c2)c1 | -9.93
15 | CCC(C)NC(=O)CSc1nnc2c(=O)n(Cc3ccc(F)cc3)ccn12 (centres undefined) | -9
16 | Cc1cccc(C)c1NC(=O)Cn1c(=O)c2nnc(C(C)C)n2c2ccccc21 | 1.82
17 | COC(=O)c1ccc(NC(=O)Cn2nc3c(Oc4ccccc4C)nccn3c2=O)cc1 | 1.22
18 | COc1ccc(-c2cc3c4nn(CC(=O)Nc5cccc(C)c5)c(=O)n4ccn3n2)cc1 | -1.93
19 | O=C(CSc1nnc2c(=O)n(-c3ccccc3)ccn12)Nc1ccc(Br)cc1F | -9.92
20 | Cc1c(Cl)cccc1NC(=O)Cn1nc2c(SCc3ccccc3)nccn2c1=O | -6.95
21 | CC(C)c1nnc2c(SCC(=O)N3CCN(c4ccccc4F)CC3)nc3ccccc3n12 | -6.39
22 | COc1cccc(Oc2nccn3c(=O)n(CC(=O)Nc4ccc(Br)cc4F)nc23)c1 | -0.07
23 | Cc1cc(C)cc(N(Cc2ccccc2)S(=O)(=O)c2cccn3c(C)nnc23)c1 | -7.5
24 | CCCNC(=O)CSc1nnc2c(=O)n(-c3ccc(F)cc3)ccn12 | -1
